About 7,900 targets were measured; listed, in parts, are those with a hit and a random draw of the rest. About 0.6% of all pairs of compound and target were hits.
What was measured:
Assay in all cases: log2 fold change, soluble protein after heating vs DMSO (PISA); higher = thermal stabilisation; K562 cells, 10 uM, 30 min; active = over 0.2 and 3.5 SD of the protein, either way, in both replicates (recomputed)
[1] = compound: CS(=O)(=O)c1ccc(-c2cnc(N)c(C(=O)Nc3ccccc3)n2)cc1
Summary of the method: (§1)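 K562 cells at 2×10^6 cells/mL were treated with 10 μM compound for 30 min. Aliquots were heated for 3 min across 48°C-58°C, pooled, and extracted in PBS with 0.5% NP-40 at 4°C; soluble protein was the supernatant after 21,000xg for 90 min. Soluble protein was quantified by TMTpro 16plex LC-MS/MS with channel sums equalised, and reported as log2 fold change in thermal stability against DMSO controls, with values from duplicates.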

crizotinib = compound: C[C@@H](Oc1cc(-c2cnn(C3CCNCC3)c2)cnc1N)c1c(Cl)ccc(F)c1Cl [crizotinib]
Summary of the method: as §1

[2] = compound: C[C@@H]1COCCN1C2=NC(=NC(=C2)C3(CC3)S(=O)(=O)C)C4=C5C=CNC5=CC=C4
Summary of the method: as §1

[3] = compound: C[C@H](C1=CC=C(C=C1)C(=O)NC2=C3C=CNC3=NC=C2)N
Summary of the method: as §1

duvelisib = compound: C[C@H](Nc1ncnc2nc[nH]c12)c1cc2cccc(Cl)c2c(=O)n1-c1ccccc1 [duvelisib]
Summary of the method: as §1

gandotinib = compound: Cc1cc(Nc2cc(CN3CCOCC3)c3nc(C)c(Cc4ccc(Cl)cc4F)n3n2)n[nH]1 [gandotinib]
Summary of the method: as §1

tozasertib = compound: Cc1cc(Nc2cc(N3CCN(C)CC3)nc(Sc3ccc(NC(=O)C4CC4)cc3)n2)n[nH]1 [tozasertib]
Summary of the method: as §1

[4] = compound: Cc1cc(SCc2sc(-c3ccc(C(F)(F)F)cc3)nc2C)ccc1OCC(=O)O
Summary of the method: as §1

doramapimod = compound: Cc1ccc(-n2nc(C(C)(C)C)cc2NC(=O)Nc2ccc(OCCN3CCOCC3)c3ccccc23)cc1 [doramapimod]
Summary of the method: as §1

ispinesib = compound: Cc1ccc(C(=O)N(CCCN)[C@@H](c2nc3cc(Cl)ccc3c(=O)n2Cc2ccccc2)C(C)C)cc1 [ispinesib]
Summary of the method: as §1

Measured: log2 fold change

WAPL isoform 3 (UniProt Q7Z5K2)
inactive: [1] 0.052 | crizotinib -0.23 | [2] 0.18 | [3] -0.142 | duvelisib 0 | gandotinib -0.199 | tozasertib 0.052 | [4] -0.006 | doramapimod 0.017 | ispinesib -0.026

USP9X (UniProt Q93008)
inactive: [1] -0.008 | crizotinib -0.159 | [2] -0.024 | [3] 0.033 | duvelisib 0.001 | gandotinib -0.125 | tozasertib 0 | [4] 0.053 | doramapimod 0.016 | ispinesib -0.058

UBE2E3 (UniProt Q969T4)
inactive: [1] 0.008 | crizotinib 0 | [2] 0.219 | [3] 0.008 | duvelisib 0.025 | gandotinib -0.052 | tozasertib 0.061 | [4] 0.034 | doramapimod 0.03 | ispinesib -0.005

TOM1L1 (UniProt O75674)
Chain of UniProt O75674 (O75674 whole entry, looked up): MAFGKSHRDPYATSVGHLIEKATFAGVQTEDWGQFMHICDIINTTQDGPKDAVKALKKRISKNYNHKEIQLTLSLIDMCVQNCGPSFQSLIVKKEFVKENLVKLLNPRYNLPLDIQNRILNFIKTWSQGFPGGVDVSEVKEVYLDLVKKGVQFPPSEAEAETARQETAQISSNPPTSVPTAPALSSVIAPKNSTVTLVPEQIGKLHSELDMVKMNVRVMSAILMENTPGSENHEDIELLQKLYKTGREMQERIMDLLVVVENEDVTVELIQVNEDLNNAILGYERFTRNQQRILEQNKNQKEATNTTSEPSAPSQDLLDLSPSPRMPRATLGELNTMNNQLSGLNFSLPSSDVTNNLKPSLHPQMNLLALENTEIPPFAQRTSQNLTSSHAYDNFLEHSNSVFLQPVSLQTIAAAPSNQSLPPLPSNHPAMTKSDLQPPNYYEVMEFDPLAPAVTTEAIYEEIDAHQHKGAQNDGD
inactive: [1] -0.001 | crizotinib 0.08 | [2] 0.184 | [3] -0.059 | duvelisib 0.102 | tozasertib -0.03 | [4] 0.011 | doramapimod -0.021 | ispinesib -0.016
active: gandotinib -0.342

TMEM184C (UniProt Q9NVA4)
inactive: [1] 0.117 | crizotinib -0.267 | [2] 0.019 | [3] -0.049 | duvelisib -0.046 | gandotinib -0.038 | tozasertib 0.046 | [4] 0.036 | doramapimod 0.019
active: ispinesib -0.365

TOM1 isoform 2 (UniProt O60784)
inactive: [1] 0.146 | crizotinib -0.002 | [2] 0.035 | [3] -0.096 | duvelisib 0.043 | gandotinib 0.101 | tozasertib 0.013 | [4] 0.023 | doramapimod -0.078 | ispinesib -0.043

TRAPPC6B (UniProt Q86SZ2)
inactive: [1] -0.008 | crizotinib 0.024 | [2] 0.111 | [3] -0.069 | duvelisib 0.044 | gandotinib -0.045 | tozasertib 0.014 | [4] -0.014 | doramapimod 0.025 | ispinesib 0.014

USP14 (UniProt P54578)
inactive: [1] 0.006 | crizotinib -0.023 | [2] 0.082 | [3] -0.037 | duvelisib 0.067 | gandotinib -0.078 | tozasertib -0.002 | [4] 0.076 | doramapimod 0.002 | ispinesib 0.017

TYW1 (UniProt Q9NV66)
inactive: [1] 0.038 | crizotinib 0.143 | [2] 0.032 | [3] 0.053 | duvelisib 0.035 | gandotinib -0.004 | tozasertib 0.037 | [4] 0.021 | doramapimod 0.008 | ispinesib 0.179

TRAPPC13 isoform 5 (UniProt A5PLN9)
inactive: [1] -0.037 | crizotinib -0.054 | [2] 0.067 | [3] 0.009 | duvelisib 0.02 | gandotinib -0.007 | tozasertib -0.028 | [4] 0.087 | doramapimod 0.047 | ispinesib 0.032

TPP1 (UniProt O14773)
active: crizotinib -0.371
inactive: [1] 0.025 | [2] 0.022 | [3] -0.026 | duvelisib 0.056 | gandotinib 0.049 | tozasertib -0.009 | [4] -0.016 | doramapimod 0.008 | ispinesib -0.189

UGDH (UniProt O60701)
inactive: [1] -0.106 | crizotinib 0.079 | [2] 0.041 | [3] -0.161 | duvelisib 0.061 | gandotinib -0.064 | tozasertib 0.046 | [4] 0.049 | doramapimod -0.106 | ispinesib 0.165

TOMM20 (UniProt Q15388)
inactive: [1] -0.068 | crizotinib -0.019 | [2] 0.058 | [3] -0.06 | duvelisib 0.016 | gandotinib 0.116 | tozasertib -0.042 | [4] -0.062 | doramapimod -0.025
active: ispinesib -0.358

TP53BP1 isoform 2 (UniProt Q12888)
inactive: [1] 0.025 | crizotinib 0.076 | [2] -0.001 | [3] 0.018 | duvelisib -0.025 | gandotinib -0.053 | tozasertib 0.205 | [4] 0.066 | doramapimod 0.036 | ispinesib 0.002

XPOT (UniProt O43592)
inactive: [1] 0.009 | crizotinib -0.123 | [2] 0.024 | [3] -0.001 | duvelisib 0.005 | gandotinib -0.177 | tozasertib 0.15 | [4] 0.068 | doramapimod -0.011 | ispinesib -0.12

VTI1B (UniProt Q9UEU0)
Chain of UniProt Q9UEU0 (Q9UEU0 whole entry, looked up): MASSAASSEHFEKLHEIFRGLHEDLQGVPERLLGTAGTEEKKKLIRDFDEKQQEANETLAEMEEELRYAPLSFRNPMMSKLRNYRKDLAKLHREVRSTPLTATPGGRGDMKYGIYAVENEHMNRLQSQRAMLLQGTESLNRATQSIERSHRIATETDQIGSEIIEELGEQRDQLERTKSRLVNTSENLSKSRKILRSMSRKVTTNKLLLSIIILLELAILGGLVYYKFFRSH
inactive: [1] 0.022 | crizotinib -0.089 | [2] 0.025 | [3] 0.032 | duvelisib -0.045 | gandotinib 0.039 | tozasertib 0.005 | [4] -0.077 | doramapimod 0.084
active: ispinesib -0.41

VPS28 (UniProt Q9UK41)
inactive: [1] 0.01 | crizotinib 0.051 | [2] 0.063 | [3] -0.091 | duvelisib 0.044 | gandotinib -0.055 | tozasertib 0 | [4] 0.096 | doramapimod 0.035 | ispinesib -0.041

VPS33A (UniProt Q96AX1)
Chain of UniProt Q96AX1 (Q96AX1 whole entry, looked up): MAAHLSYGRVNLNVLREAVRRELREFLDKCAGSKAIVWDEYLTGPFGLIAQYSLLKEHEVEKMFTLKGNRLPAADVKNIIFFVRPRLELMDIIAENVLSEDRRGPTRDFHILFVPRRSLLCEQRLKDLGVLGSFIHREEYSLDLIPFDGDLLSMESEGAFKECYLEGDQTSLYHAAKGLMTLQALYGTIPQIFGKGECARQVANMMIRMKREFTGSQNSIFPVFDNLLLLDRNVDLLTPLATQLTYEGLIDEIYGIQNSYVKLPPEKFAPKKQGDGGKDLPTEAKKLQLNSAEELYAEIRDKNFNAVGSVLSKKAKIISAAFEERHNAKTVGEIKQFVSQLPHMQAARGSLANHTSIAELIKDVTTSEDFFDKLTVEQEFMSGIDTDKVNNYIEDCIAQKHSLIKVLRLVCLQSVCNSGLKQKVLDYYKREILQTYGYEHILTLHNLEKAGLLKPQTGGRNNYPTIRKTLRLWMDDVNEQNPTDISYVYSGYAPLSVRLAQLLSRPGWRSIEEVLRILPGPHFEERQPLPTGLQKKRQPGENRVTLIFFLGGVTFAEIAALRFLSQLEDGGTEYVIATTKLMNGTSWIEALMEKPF
inactive: [1] -0.031 | crizotinib -0.218 | [2] 0.014 | [3] 0.043 | duvelisib 0.029 | gandotinib -0.091 | tozasertib 0.036 | [4] 0.049 | doramapimod -0.017 | ispinesib -0.154

XPO1 (UniProt O14980)
Chain of UniProt O14980 (O14980 whole entry, looked up): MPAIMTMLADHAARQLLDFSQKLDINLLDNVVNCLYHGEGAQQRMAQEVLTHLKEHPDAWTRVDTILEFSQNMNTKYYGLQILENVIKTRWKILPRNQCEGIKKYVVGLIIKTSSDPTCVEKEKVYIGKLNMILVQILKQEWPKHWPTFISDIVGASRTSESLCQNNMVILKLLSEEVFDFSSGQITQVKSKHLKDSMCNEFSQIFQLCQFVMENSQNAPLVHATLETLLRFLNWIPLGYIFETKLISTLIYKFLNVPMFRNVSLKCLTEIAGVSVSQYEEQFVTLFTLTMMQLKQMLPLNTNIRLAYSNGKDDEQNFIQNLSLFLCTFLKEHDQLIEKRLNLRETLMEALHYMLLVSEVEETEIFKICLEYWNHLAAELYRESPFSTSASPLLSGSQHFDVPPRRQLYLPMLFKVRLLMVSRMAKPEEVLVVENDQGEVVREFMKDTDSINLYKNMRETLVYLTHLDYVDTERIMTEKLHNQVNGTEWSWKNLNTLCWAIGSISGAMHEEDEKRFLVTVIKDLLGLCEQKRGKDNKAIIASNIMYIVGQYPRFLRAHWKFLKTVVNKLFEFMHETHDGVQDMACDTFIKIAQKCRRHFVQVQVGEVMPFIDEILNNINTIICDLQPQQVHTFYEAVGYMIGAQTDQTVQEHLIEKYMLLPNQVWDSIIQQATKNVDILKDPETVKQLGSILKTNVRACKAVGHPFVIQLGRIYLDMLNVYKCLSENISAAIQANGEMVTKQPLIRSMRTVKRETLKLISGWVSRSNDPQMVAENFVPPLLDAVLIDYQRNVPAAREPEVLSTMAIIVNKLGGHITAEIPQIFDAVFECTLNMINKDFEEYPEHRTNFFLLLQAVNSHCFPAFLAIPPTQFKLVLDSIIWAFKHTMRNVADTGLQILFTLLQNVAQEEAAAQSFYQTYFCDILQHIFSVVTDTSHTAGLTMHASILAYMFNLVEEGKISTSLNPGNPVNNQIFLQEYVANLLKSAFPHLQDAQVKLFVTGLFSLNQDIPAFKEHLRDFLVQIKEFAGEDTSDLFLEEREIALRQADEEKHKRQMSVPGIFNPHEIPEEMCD
inactive: [1] -0.016 | crizotinib -0.138 | [2] 0.089 | [3] 0.006 | duvelisib -0.024 | gandotinib -0.223 | tozasertib 0.027 | [4] 0.094 | doramapimod -0.034 | ispinesib -0.081

WDHD1 (UniProt O75717)
inactive: [1] 0.038 | crizotinib 0.021 | [2] 0.098 | [3] -0.025 | duvelisib 0.109 | gandotinib -0.029 | tozasertib 0.09 | [4] 0.109 | doramapimod -0.093 | ispinesib 0.042

WDR46 (UniProt O15213)
Chain of UniProt O15213 (O15213 whole entry, looked up): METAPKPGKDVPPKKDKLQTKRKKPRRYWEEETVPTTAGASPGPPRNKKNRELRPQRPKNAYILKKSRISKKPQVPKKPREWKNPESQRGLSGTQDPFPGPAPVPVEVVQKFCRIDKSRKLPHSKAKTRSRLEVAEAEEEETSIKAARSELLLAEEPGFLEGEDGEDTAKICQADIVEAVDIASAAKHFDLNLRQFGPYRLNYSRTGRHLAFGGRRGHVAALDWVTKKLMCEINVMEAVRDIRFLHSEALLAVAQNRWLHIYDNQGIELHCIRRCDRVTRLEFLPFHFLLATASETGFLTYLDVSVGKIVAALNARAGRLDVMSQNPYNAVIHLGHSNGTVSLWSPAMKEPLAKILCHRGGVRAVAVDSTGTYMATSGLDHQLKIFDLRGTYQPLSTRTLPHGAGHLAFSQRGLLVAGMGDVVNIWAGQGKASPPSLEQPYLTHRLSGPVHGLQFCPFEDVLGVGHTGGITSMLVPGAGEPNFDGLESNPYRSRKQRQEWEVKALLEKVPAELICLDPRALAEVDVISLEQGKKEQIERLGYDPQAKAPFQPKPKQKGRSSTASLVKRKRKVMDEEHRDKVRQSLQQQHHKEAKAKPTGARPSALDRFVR
inactive: [1] -0.05 | crizotinib 0.008 | [2] -0.731 | [3] 0.445 | duvelisib -0.199 | gandotinib 0.27 | tozasertib 0.068 | [4] 0.032 | doramapimod 0.142 | ispinesib -0.081

VPS33B (UniProt Q9H267)
Chain of UniProt Q9H267 (Q9H267 whole entry, looked up): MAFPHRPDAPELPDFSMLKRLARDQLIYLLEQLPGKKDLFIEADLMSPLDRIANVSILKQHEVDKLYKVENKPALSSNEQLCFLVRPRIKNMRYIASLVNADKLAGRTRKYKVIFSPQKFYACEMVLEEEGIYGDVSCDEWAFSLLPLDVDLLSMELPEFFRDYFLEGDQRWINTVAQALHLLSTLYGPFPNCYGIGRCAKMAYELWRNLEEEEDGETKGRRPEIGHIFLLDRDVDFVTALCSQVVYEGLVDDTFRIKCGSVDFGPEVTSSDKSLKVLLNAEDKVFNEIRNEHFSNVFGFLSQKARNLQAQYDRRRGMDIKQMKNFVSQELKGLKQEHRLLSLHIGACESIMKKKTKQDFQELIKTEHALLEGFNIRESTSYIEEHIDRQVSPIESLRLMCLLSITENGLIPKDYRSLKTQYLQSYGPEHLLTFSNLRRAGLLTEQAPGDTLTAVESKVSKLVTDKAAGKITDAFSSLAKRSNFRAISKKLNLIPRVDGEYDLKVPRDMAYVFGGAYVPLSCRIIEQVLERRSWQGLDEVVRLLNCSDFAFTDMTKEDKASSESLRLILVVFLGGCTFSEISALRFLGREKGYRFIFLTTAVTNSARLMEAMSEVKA
inactive: [1] 0.05 | crizotinib -0.182 | [2] -0.022 | [3] 0.063 | duvelisib -0.004 | gandotinib -0.114 | tozasertib 0.012 | [4] 0.085 | doramapimod -0.01 | ispinesib -0.149

VPS52 (UniProt Q8N1B4)
inactive: [1] -0.001 | crizotinib -0.102 | [2] -0.031 | [3] 0.058 | duvelisib 0.033 | gandotinib -0.122 | tozasertib 0.022 | [4] -0.013 | doramapimod 0.008 | ispinesib -0.068

VPS51 (UniProt Q9UID3)
inactive: [1] -0.009 | crizotinib -0.096 | [2] -0.003 | [3] 0.05 | duvelisib 0.006 | gandotinib -0.04 | tozasertib 0.033 | [4] 0.079 | doramapimod 0.008 | ispinesib -0.115

TNNC2 (UniProt P02585)
inactive: [1] -0.004 | crizotinib 0.06 | [2] 0.04 | [3] -0.005 | duvelisib 0.072 | gandotinib 0.078 | [4] -0.059 | doramapimod -0.014 | ispinesib 0.022
active: tozasertib -1.1

USP15 (UniProt Q9Y4E8)
inactive: [1] 0.04 | crizotinib -0.041 | [2] 0.05 | [3] -0.009 | duvelisib 0.01 | gandotinib -0.043 | tozasertib 0.056 | [4] 0.063 | doramapimod -0.045 | ispinesib -0.036

XPNPEP1 isoform 3 (UniProt Q9NQW7)
Chain of UniProt Q9NQW7 (Q9NQW7 whole entry, looked up): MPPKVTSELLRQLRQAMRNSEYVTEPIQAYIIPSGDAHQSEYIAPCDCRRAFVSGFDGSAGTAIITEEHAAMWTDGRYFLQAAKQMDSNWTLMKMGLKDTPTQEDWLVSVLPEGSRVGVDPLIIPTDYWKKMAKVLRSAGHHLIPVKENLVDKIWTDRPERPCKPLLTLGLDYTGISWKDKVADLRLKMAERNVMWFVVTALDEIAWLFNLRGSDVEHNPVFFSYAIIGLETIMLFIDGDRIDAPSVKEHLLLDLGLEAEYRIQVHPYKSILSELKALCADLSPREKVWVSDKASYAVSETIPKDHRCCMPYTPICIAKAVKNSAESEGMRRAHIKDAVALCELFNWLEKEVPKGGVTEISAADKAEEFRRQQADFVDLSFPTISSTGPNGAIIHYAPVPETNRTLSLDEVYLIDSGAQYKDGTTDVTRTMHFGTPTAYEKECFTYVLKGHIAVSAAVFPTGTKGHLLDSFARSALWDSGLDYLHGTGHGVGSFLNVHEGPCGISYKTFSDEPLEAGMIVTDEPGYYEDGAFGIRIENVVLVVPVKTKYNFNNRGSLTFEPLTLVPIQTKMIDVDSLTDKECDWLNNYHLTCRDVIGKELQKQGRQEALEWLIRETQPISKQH
inactive: [1] 0.069 | crizotinib -0.023 | [2] 0.098 | [3] -0.076 | duvelisib 0.036 | gandotinib -0.053 | tozasertib -0.023 | [4] 0.007 | doramapimod 0.028 | ispinesib -0.015

UFL1 (UniProt O94874)
Chain of UniProt O94874 (O94874 whole entry, looked up): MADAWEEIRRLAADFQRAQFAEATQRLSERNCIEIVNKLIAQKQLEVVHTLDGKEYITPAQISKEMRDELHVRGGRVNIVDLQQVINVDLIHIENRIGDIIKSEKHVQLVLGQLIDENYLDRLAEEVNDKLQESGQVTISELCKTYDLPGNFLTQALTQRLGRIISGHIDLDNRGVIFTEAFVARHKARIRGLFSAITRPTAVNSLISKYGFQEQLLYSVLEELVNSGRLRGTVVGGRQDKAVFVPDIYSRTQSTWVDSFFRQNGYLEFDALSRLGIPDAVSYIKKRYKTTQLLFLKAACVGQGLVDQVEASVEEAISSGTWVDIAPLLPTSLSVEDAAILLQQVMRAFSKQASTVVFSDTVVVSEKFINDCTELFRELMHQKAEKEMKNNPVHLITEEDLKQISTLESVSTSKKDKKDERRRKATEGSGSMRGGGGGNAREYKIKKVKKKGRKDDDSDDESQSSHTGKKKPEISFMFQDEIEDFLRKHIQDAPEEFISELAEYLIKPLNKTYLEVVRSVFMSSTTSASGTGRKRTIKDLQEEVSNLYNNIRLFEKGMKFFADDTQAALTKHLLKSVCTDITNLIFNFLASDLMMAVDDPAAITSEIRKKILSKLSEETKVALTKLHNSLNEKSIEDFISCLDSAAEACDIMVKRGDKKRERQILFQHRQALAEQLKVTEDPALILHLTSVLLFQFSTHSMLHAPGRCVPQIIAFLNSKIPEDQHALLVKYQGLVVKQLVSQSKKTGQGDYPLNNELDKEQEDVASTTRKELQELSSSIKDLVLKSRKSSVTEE
inactive: [1] 0.05 | crizotinib -0.053 | [2] -0.043 | [3] 0.067 | duvelisib 0.005 | gandotinib -0.069 | tozasertib -0.016 | [4] 0.106 | doramapimod -0.02 | ispinesib -0.025

TTC38 (UniProt Q5R3I4)
inactive: [1] -0.055 | crizotinib -0.085 | [2] -0.085 | [3] -0.073 | duvelisib -0.027 | gandotinib -0.031 | tozasertib 0 | [4] 0.063 | ispinesib 0.06
active: doramapimod 0.73

TRABD (UniProt Q9H4I3)
inactive: [1] -0.041 | crizotinib 0.174 | [2] 0.097 | [3] -0.062 | gandotinib 0.059 | tozasertib 0.009 | doramapimod 0.025
active: ispinesib 0.597
